The full ranking holds about 33,000 sequences; the median of “E-score (-0.5 to 0.5)” is about -0.043, and the highest 2% start at about 0.37. Shown is part of a subset that was picked to be rich in the highest values.
The sequences below were run against T1, Upc2 (UniProt Q12151) (assay: PBM E-score (8-mer binding enrichment) (E-score (-0.5 to 0.5)); higher = stronger / more preferred TF binding). Details: protein concentration: 200 nM; construct: GST-full length.
T1 sequence: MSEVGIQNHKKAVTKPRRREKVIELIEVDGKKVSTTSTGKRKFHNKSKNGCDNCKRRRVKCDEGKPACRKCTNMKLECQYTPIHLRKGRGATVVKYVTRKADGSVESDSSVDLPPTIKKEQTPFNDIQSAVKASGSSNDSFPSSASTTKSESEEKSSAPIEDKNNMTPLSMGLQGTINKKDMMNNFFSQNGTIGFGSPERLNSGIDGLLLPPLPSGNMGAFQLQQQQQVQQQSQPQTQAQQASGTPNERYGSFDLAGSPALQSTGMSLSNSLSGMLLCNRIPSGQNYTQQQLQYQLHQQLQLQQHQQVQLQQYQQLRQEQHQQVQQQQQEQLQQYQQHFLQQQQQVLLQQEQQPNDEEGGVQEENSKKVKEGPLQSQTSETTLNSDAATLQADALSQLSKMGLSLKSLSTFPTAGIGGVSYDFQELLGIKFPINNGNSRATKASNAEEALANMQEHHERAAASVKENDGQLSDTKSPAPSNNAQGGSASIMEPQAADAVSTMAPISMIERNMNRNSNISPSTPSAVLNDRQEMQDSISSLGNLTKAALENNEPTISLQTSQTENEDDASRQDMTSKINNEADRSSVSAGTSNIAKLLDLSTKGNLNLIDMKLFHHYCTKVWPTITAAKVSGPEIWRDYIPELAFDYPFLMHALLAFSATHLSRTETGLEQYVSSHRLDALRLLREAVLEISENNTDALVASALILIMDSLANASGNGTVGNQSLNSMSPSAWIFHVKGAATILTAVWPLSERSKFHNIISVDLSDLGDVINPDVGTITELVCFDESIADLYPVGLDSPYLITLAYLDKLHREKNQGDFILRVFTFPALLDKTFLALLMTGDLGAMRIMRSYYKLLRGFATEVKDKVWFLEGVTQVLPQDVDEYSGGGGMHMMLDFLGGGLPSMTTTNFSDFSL
Method: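 Universal 'all 10-mer' protein binding microarrays (Agilent AMADID 015681) probed with GST-tagged S. cerevisiae TFs (full-length or DBD) made by in vitro transcription/translation (PURExpress), about 100-200 nM. Bound TF was detected with fluorescent anti-GST. Each ungapped 8-mer (which stands for itself and its reverse complement) is scored by the PBM enrichment score (E-score), a modified Wilcoxon-Mann-Whitney statistic from -0.5 to +0.5, computed with the Universal PBM Analysis Suite. Scale: above 0.35 generally sequence-specific binding.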

Sequence	PBM E-score
ACGTATCA	0.254
GTAATGAC	0.109
AGCCAACC	0.0299
CTCGTAAG	0.43
CGTACCGA	0.398
CCATTCTA	-0.068
CGTTTAAA	0.47
ACCGAGAT	0.126
AACGTATC	0.142
CAGAACGG	0.139
ACAAACGA	0.466
CTAAGTTC	-0.0418
ACGTATAG	0.433
CTGTACTC	0.00852
TACGACCA	0.45
AGCTTTTA	0.163
CGATTTGC	-0.0413
AACGTCGT	0.38
CTATCGAA	-0.056
GTAAACGA	0.491
CGCTCGGA	0.163
ATTCGTGA	0.0183
AGCCGTAA	0.279
ATACGCAG	0.352
CCTACGAA	0.228
TGCAAGAA	-0.0985

Sequence	PBM E-score
CATGGCTC	-0.0993
AAGGTGGC	-0.0337
AACGTCGG	0.176
CCCGTATA	0.479
ATTTTCCG	0.139
AACTCGTC	0.0662
ATTAACGA	0.424
GGTTCGGA	-0.168
GGCGTTGA	-0.0389
CCTATACC	0.167
AGACCCTG	-0.259
ATTGCTGG	-0.0945
CTTTCGGA	-0.11
GAACGACA	0.437
CACGATAC	0.197
CAACGATA	0.228
ACACGGCG	-0.0227
CCTAGGAG	-0.273
CCCGTAGC	0.0891
CCGTTTCG	0.255
CACACACC	0.0034
ATAAGTCC	-0.0003
CGCTGGGA	-0.0151
TGTATCAA	-0.0549
AAAGAGGT	-0.182
GTATATAC	0.395

Sequence	PBM E-score
CTCTGTCC	-0.116
CTCGCTGA	-0.136
CCATACAA	-0.09
ATTTAACG	0.387
AGTCGTCC	-0.111
ATTGTACG	0.428
CGCAAGCG	0.115
CTACGGCA	0.0153
ATACGGAC	0.394
TACGAAAA	0.411
AGCCGTAC	0.346
AGTATGCA	-0.3
ATAGTACG	0.221
ATGGGTTA	-0.00164
AACGATAG	0.404
ATATACTG	0.0777
CGGTTACA	0.156
ATTCGTTG	0.215
AAAGGTGG	-0.0797
AAGATCAT	0.0203
ACTGTCCA	-0.0712
CGACGATA	0.169
GTCTCGAA	-0.0265
TCGAGAGA	0.0401
ACGAGCCA	0.408
CCCTCGTC	0.122

Sequence	PBM E-score
AGCGGGTC	-0.0751
GGTACTAC	0.0298
ACTATCAC	0.0913
ACGTAAAG	0.308
AGTATACG	0.455
GGATGGAA	-0.0401
CACGTAAC	0.039
CCTTGGAC	-0.0581
TTGCCCAA	-0.0249
CAAAACGA	0.31
CTGAGCTA	-0.0866
CCCCATAC	0.174
AGTACACC	0.0771
GCTCGTGA	0.00182
ACCGACGT	0.238
ACATAGTG	-0.128
CCGGTACA	0.106
CGGGAACA	0.184
CCTCGTGA	0.168
AGATATGC	-0.186
CAGTTTAG	-0.0566
AGCGTTTC	0.0667
AGATACGA	0.454
AAGCTTGG	0.127
AATAAGTA	0.0339
CTAGGTCA	-0.214

Sequence	PBM E-score
ATTTTGCA	-0.0911
AGTACCTA	-0.109
GCGCACTA	-0.00558
CATAGTAC	0.0276
CTTAACGC	0.17
CTCGTTGA	0.313
TAAACGTA	0.407
AGGACACT	-0.364
CTCGTTAC	0.36
GCCTGCCA	-0.317
ACTATACT	0.152
ATGTCGTA	0.45
ACAATATC	0.125
GATCAATC	-0.104
GCCGTAGC	0.0955
TATATCAA	-0.04
ATACGACG	0.483
GTAGGAAC	0.13
CGACGACG	0.0684
ATCGACAA	0.0687
GACTCTCA	-0.187
AGCTCGTG	0.107
TGCACGAA	0.145
GCGTTCCA	0.11
AGGGGCCA	-0.215
CGTACGAG	0.465

Sequence	PBM E-score
TGTCGTAA	0.433
GGCCATGA	-0.134
CGCATTTA	0.0301
CCATACTA	-0.101
AAACGGGC	0.395
ATCCCGTA	0.373
GATGAGGA	-0.0777
AATAAACA	0.0907
TCGACGAA	-0.018
ATACGGGA	0.382
GTTCGTCA	-0.0278
CTTGTATC	-0.0734
AACTCCAC	0.00868
CGCAAACA	0.0866
CACGTATG	0.236
CACGATCA	-0.0545
AGTATGAA	0.00208
CCTTGCAA	-0.115
CTTCGTTA	0.345
GCAGTTAA	0.0277
CTATATAC	0.358
CCAGTACC	0.0225
AGCTGAGA	-0.232
AGTAAACG	0.442
CACGTAAA	0.253
ACTGTACG	0.433

Sequence	PBM E-score
CTATCAGA	-0.13
CCGAGTGC	-0.0549
CACAGGGA	-0.233
CAATGGCG	-0.141
CACGACTG	0.0762
AATGGAGA	-0.179
AATACGGG	0.229
GGTACGTA	0.313
CCGTACGG	0.374
CACTGAGA	-0.0162
CATGTACG	0.409
ATTACGAA	0.339
ATGACTAC	0.0234
GGTTACTA	-0.0998
CATACGCC	0.307
GCACGACC	-0.2
CCCCTTTA	-0.129
GGTTATAC	0.383
ACACGAGT	0.162
CCAGGATA	0.0403
